Screening data: PubChem BioAssay, Broad Institute
PD-1 reversal: activators reversing PD-1 mediated T-cell inhibition; primary human CD4 T cells, PD-L1 beads, CellTiter-Glo 96 h; activation, % (concentration not given with the values); 29,000 tested, under 10 active; AID 2316; call rule not given here
NOMO-1 viab: STK33 inhibitor candidate reducing NOMO-1 cell viability; NOMO-1 AML viability, CellTiter-Glo luminescence, 72 h; inhibition, % (no concentration beside the values); AID 2330; 37,000 tested, 7.5% active; in the data active means inhibition above about 80%; inconclusive means no clear call, values can overlap the other calls
Hedgehog inh: Sonic Hedgehog pathway inhibition. Shh-LIGHT2 Gli-luciferase reporter, 30 h. inhibition, % (concentration not given with the values). 22,000 tested, 2.1% active. AID 2313;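 active means mean inhibition across valid replicates above about 65%, limit read from the data; inconclusive means mean under the limit, yet half or more replicates past it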;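 further: pathway switched on by Shh-conditioned medium diluted 1 in 25 in low serum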
Numbers stand for hits; 0 = inactive; ? = inconclusive; - = not tested or not shown. A selection: hits, their analogues and other compounds. The true share with any hit is near 7.7%.

SMILES	PD-1 reversal	NOMO-1 viab	Hedgehog inh
COc1ccc(NC(=O)Nc2cccc3c2O[C@@H](CN(C)Cc2ccccc2)[C@@H](C)CN([C@@H](C)CO)C3=O)cc1	0	0	0
CC(=O)OC/C=C(\CO)CC/C=C(\C)CC/C=C(\CC/C=C(\C)COC(C)=O)C(=O)O	-	-	0
O=C(CSc1nnc(-c2ccncc2)n1-c1ccccc1)Nc1ccc(C(F)(F)F)cc1	0	0	-
COc1ccc(S(=O)(=O)Nc2ccc3c(c2)C(=O)N([C@H](C)CO)C[C@H](C)[C@@H](CN(C)Cc2ccc(Cl)c(Cl)c2)OCCCC[C@@H](C)O3)cc1	-	125	69
CN(C)c1ccc(C(=C2C=CC(=[N+](C)C)C=C2)c2ccc(N(C)C)cc2)cc1	-	111.8	97.1
C[C@@H]1CN([C@@H](C)CO)C(=O)c2cccc(NC(=O)Nc3ccc4c(c3)OCO4)c2O[C@@H]1CN(C)Cc1ccccc1	-	0	0
Cc1ccc2oc(C(=O)Nc3sc4c(c3C(=O)NCc3ccco3)CCC4)c(C)c2c1	-	120	-
COc1ccc(S(=O)(=O)Nc2ccc3c(c2)C(=O)N([C@@H](C)CO)C[C@@H](C)[C@@H](CN(C)Cc2ccc(C(=O)Nc4ccccc4N)cc2)O3)cc1	0	110	-
S=C(NC1CCCCC1)C(=S)NC1CCCCC1	0	0	0
COC(=O)c1cc(OC)c(OC)cc1NC(=O)COc1ccc(Br)cc1Cl	0	0	-
Cc1cccc(-c2nnc(SCC(=O)Nc3c(F)cc(F)cc3Br)n2C)c1	0	0	-
COC(=O)C(NC(=O)c1ccccc1)(c1c(C)[nH]n(-c2ccccc2)c1=O)C(F)(F)F (configuration not stated)	-	0	-
C[C@H]1CN([C@@H](C)CO)C(=O)c2cccc(NC(=O)c3ccc(-c4nccs4)cc3)c2O[C@@H]1CN(C)Cc1ccc(C(=O)Nc2ccccc2N)cc1	0	124.5	-
C[C@H]1CN([C@@H](C)CO)C(=O)c2cccc(NC(=O)Nc3ccc4c(c3)OCO4)c2O[C@H]1CN(C)Cc1ccc2c(c1)OCO2	0	0	0
CC1(CO)C=Cc2c(cc(O)c3c(=O)c(-c4ccc(O)cc4)coc23)O1 (configuration not stated)	-	-	0
COc1ccc(OC)c(NC(=O)Cn2nc([N+](=O)[O-])cc2C)c1	-	0	-
C[C@H](CO)N1C[C@H](C)[C@H](CN(C)S(=O)(=O)c2ccc(Cl)cc2)Oc2c(NC(=O)Nc3ccc(F)cc3)cccc2C1=O	0	93	117
COc1cc(C2NC(=S)NC(c3ccccc3)=C2C(=O)c2ccccc2)cc(I)c1OCCO (configuration not stated)	0	0	-
C[C@@H]1CN([C@@H](C)CO)C(=O)c2cccc(NC(=O)c3ccc(-c4nccs4)cc3)c2O[C@H]1CN(C)Cc1ccc(C(F)(F)F)cc1	0	99	0
C[C@@H]1CN([C@H](C)CO)C(=O)c2cccc(NC(=O)Nc3ccc4c(c3)OCO4)c2O[C@@H]1CN(C)Cc1ccc(Cl)c(Cl)c1	0	0	0
Cc1ccccc1NC(=O)CSc1nc2cc3ccccc3cc2[nH]1	-	115	-
CC(=O)N[C@H]1[C@H](O[C@H]2CC[C@@]3(C)C(CC[C@]4(C)C3CC=C3[C@@H]5CC(C)(C)CC[C@]5(C(=O)O)CC[C@]34C)C2(C)C)O[C@H](CO[C@@H]2OC[C@H](O)[C@H](O)[C@H]2O[C@@H]2OC[C@H](O)[C@H](O)[C@H]2O)[C@@H](O)[C@@H]1O (some centres not stated)	0	120	109
O=C(NC(=S)NCc1cccnc1)c1ccc(-c2cccc(Cl)c2Cl)o1	0	0	-
COC(=O)COc1ccc(NC(=O)c2ccc(NC(C)=O)cc2)cc1	0	118.5	-
CCc1c(C)sc(NC(=S)NCc2cc(C)n(C)n2)c1C(=O)OC	0	0	-
SMILES	PD-1 reversal	NOMO-1 viab	Hedgehog inh
O=C(CSc1nccc(=O)[nH]1)Nc1cccc(C(F)(F)F)c1	0	0	-
C[C@H]1CN([C@@H](C)CO)C(=O)c2cccc(NC(=O)c3ccc(-c4nccs4)cc3)c2O[C@@H]1CN(C)Cc1ccc(C(F)(F)F)cc1	-	?	0
CC#CCc1cc2ccccc2c(=O)o1	0	0	0
O=C(CSc1ncnc2sc3c(c12)CCCCC3)Nc1ccc2c(c1)OCCO2	-	0	-
CC(C)(C)NS(=O)(=O)c1ccc(OCC(=O)Nc2ccc(F)c(Cl)c2)cc1	0	0	-
C[C@@H]1CCCCO[C@@H](CN(C)Cc2ccc(Cl)c(Cl)c2)[C@@H](C)CN([C@H](C)CO)C(=O)c2cc(NS(=O)(=O)c3ccc(Cl)cc3)ccc2O1	0	0	0
O=C(O)COc1ccc2occ(C(=O)c3ccccc3)c2c1	0	0	-
COC(=O)COc1cc(Cl)c(C2NC(=S)NC(c3ccccc3)=C2C(C)=O)cc1OC (configuration not stated)	-	117	-
CC1(C)CC[C@]2(C(=O)O)CC[C@]3(C)C(=CCC4[C@@]5(C)CC[C@H](O[C@@H]6O[C@H](C(=O)O)[C@@H](O[C@@H]7OC[C@@H](O)[C@H](O)[C@H]7O)[C@H](O)[C@H]6O)C(C)(C)C5CC[C@]43C)C2C1 (some centres not stated)	0	116	105
CSc1ncc(Cl)c(C(=O)Nc2sc3c(c2C(=O)NCCc2ccccc2)CCC3)n1	0	0	-
Cn1c(SCC(=O)Nc2ccc(Cl)c(Cl)c2)nnc1-c1ccc(Cl)c(Cl)c1	-	105.8	-
CC1(C)CCC[C@]2(C)C1CC=C(CO)[C@H]2CC/C(=C/CO)CO (some centres not stated)	-	-	0
CC1=CC(C)(C)Nc2ccc(OC(=O)CN3C(=O)c4cccc([N+](=O)[O-])c4C3=O)cc21	0	115	-
O=C(CSc1nc2ccccc2[nH]1)Nc1cccc2ccccc12	0	0	-
CO[C@H]1C[C@H](O[C@H]2[C@H](C)[C@@H](O[C@@H]3O[C@H](C)C[C@H](N(C)C)[C@@H]3OC(C)=O)[C@@H](C)C[C@]3(CO3)C(=O)[C@H](C)[C@@H](OC(C)=O)[C@@H](C)[C@@H](C)OC(=O)[C@@H]2C)O[C@@H](C)[C@@H]1OC(C)=O	0	0	0
CCCC(NS(=O)(=O)c1ccc(C)cc1)C(=O)O (configuration not stated)	-	0	-
C[C@@H]1CN([C@H](C)CO)C(=O)Cc2cc(NS(=O)(=O)c3ccc(Cl)cc3)ccc2O[C@H]1CN(C)Cc1ccc(Cl)c(Cl)c1	0	105	0
NC(=NCc1ccc(Cl)cc1Cl)NC(=O)c1nc(Cl)c(N)nc1N	-	120	0
O=C(Nc1ccccc1[N+](=O)[O-])c1cc(S(=O)(=O)Nc2ccccc2)ccc1Cl	0	0	-
Cc1ccc(S(=O)(=O)N(C)C[C@H]2Oc3c(NC(=O)CCCCCC(=O)Nc4ccccc4N)cccc3C(=O)N([C@H](C)CO)C[C@@H]2C)cc1	0	?	-
O=C1C(C=NC(CO)(CO)CO)=C(O)c2ccccc21	0	0	0
O=C(CNS(=O)(=O)c1ccccc1)Nc1ccc(Br)cc1F	0	0	-
O=C(Oc1ccc2cc(OC(=O)c3ccccc3)ccc2c1)c1ccccc1	0	0	-
C[C@@H]1CN([C@H](C)CO)C(=O)Cc2cc(NS(=O)(=O)c3ccc(F)cc3)ccc2O[C@H]1CN(C)Cc1ccc(Cl)c(Cl)c1	-	102	0
O=C(Cn1nnc2ccccc21)OCc1ccccc1Cl	0	0	-
C[C@@H]1CCCCO[C@@H](CN(C)S(=O)(=O)c2cccs2)[C@@H](C)CN([C@H](C)CO)C(=O)c2cc(NS(=O)(=O)c3ccc(Cl)cc3)ccc2O1	0	86	0
COc1ccc(CC(=O)Nc2ccc(S(N)(=O)=O)cc2)cc1OC	-	0	-
